# Laboratory results published in the supplement of paper PMC6555819.
# Legend:
# Test in all cases: PBM binding z-score (relative to random genomic background probes); higher = stronger binding; sequences stand for … in GC…GCGATTGACAGCGTAGAATGAAGG
# [1] = system: PPARg:RXRa DBDmut IVT, anti-RXR (DBD mutation: RXRa K156A/R161A, NR concentration 270 nM, RXRa partner concentration 90 nM)
# Procedure, shortened: (§1)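 Antibodies against each partner of ligand-free nuclear receptor dimers (one per run) detected binding on custom Agilent 4×180K protein-binding microarrays after 1 h incubation. The double-stranded probes had 34-nt variable regions carrying direct-repeat seeds, single-nucleotide variants, half-site ablations and random human genomic background sequences. Binding z-scores, from regression-normalized fluorescence, use the random background probes as reference.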
# [2] = system: PPARg:RXRa IVT, anti-PPARg (NR concentration 270 nM, RXRa partner concentration 90 nM)
# Procedure, shortened: as §1
# [3] = system: PPARg DBDmut:RXRa IVT, anti-PPARg (DBD mutation: PPARg1 K132A/R137A, NR concentration 270 nM, RXRa partner concentration 90 nM)
# Procedure, shortened: as §1
# [4] = system: PPARg DBDmut IVT, anti-PPARg (DBD mutation: PPARg1 K132A/R137A, NR concentration 270 nM)
# Procedure, shortened: as §1
# [5] = system: PPARg homodimer (NR concentration 180 nM)
# Procedure, shortened: as §1
# [6] = system: PXR:RXRa (NR concentration 270 nM, RXRa partner concentration 90 nM)
# Procedure, shortened: as §1
# [7] = system: PXR homodimer (NR concentration 270 nM)
# Procedure, shortened: as §1
# [8] = system: RARa:RXR (NR concentration 270 nM, RXRa partner concentration 90 nM)
# Procedure, shortened: as §1
# [9] = system: RARa homodimer (NR concentration 270 nM)
# Procedure, shortened: as §1
# [10] = system: RARb:RXRa (NR concentration 270 nM, RXRa partner concentration 90 nM)
# Procedure, shortened: as §1
Sequence,PBM binding z-score [1],PBM binding z-score [2],PBM binding z-score [3],PBM binding z-score [4],PBM binding z-score [5],PBM binding z-score [6],PBM binding z-score [7],PBM binding z-score [8],PBM binding z-score [9],PBM binding z-score [10]
TTATATAGGTAAATGCTAGGTGAAAGTCCGATCT,6.27,5.32,1.86,2.12,1.28,0.481,0.535,0.686,1.58,0.351
AGTATTAGTTGACTTAGGGCAACCGATACGACGC,-0.0999,0.548,0.229,1.16,0.56,0.237,0.692,0.353,1,1.12
TAGCCTAGGTCATTCAGGGGCCGGTATAGAAAGC,1.8,2.62,0.426,-0.644,1.79,2.11,-0.0709,3.04,-0.178,3.79
GTTCCAAGGTGAATAGGTCGTTGATGAGTAGGCG,2.09,2.89,-0.109,0.149,1.58,1.02,0.352,2.05,0.818,2.22
AATACAGGGTCATCGTAAGCCAGAGTACGCACAG,2.67,4.15,1.58,1.04,1.65,4.05,1,4.6,0.623,4.43
TAGCCTAGTTCAGATCGGGCCAGTATACGCTATA,0.415,0.54,-0.537,-0.978,-0.824,0.226,-0.407,0.532,-1.17,0.472
CTCGATAGGTCGTGCTCAGGTGAGTATACCAAAC,0.241,0.78,-0.285,0.141,0.257,0.623,-0.52,1.44,-0.705,1.77
ATCGAAAGGTCGACTAGGTGAGTATACACCGTTT,0.845,2.25,0.674,1.34,0.62,2.73,0.165,3.24,0.35,3.72
ATCGAAAGGTCGCCGAGGTGAGTATACACCGTTT,0.699,2.7,1.2,0.615,1.79,3.34,0.6,4.03,0.336,4.25
AGTCAAAGTTCACTGGGTAACGTAAGATTCAGCT,2.75,4.82,1.38,0.335,2.63,4.4,3.47,3.63,1.43,4.81
GCAAACAGGTGAAACGCAGGTAACTCAGGGTGGC,2.26,1.32,-0.68,-0.00566,-0.416,-0.255,-0.519,0.397,-0.686,0.596
ACTCTTAGTTGACTTAGGGCAACCGATACGACGC,0.723,0.491,1.1,1.39,0.782,0.578,0.291,0.777,0.704,1.04
CCTTACAGGTCACTGACAGGTTATAGCATTTGGA,4.62,4.34,1.33,1.38,3.27,3.86,0.606,4.73,2.15,4.67
CAAACTAGGTCACAGAGATCAAAGTCCGTGCGTA,8.62,9.06,1.86,1,2.16,2.28,0.448,2.78,0.89,4.03
AGAATGAGGTTAGGATCAGGGAAACAGAATACAT,1.28,1.5,1.12,0.953,1.27,0.668,0.603,0.932,1.08,1.37
AATACAGGGTCATCGAAGGCCAGAGTACGCACAG,2.6,4.19,1.28,0.988,2.16,5.22,0.967,4.45,0.641,4.32
CCTGCTAGGACATGGTCAGCTAATCTACAGTATG,0.152,-0.597,-0.458,-0.543,-0.902,-0.794,-0.746,-0.925,-0.734,0.0895
CGTCCAAGGTCATAGGCGGTCAGTGAAGACAGAT,2.93,3.58,-0.0996,0.332,2.85,5.12,1.57,4.75,1.15,4.94
AAGACAGGGTCATCGTAGGCCAGAGTACGCACAG,1.48,2.99,0.884,0.174,1.25,4.95,0.0301,4.92,0.453,4.23
GCTGCTAGGTCAACTGGTGGTCAGCTAAAGCTCG,4.77,4.33,-0.118,-0.735,2.55,1.61,-0.644,3.34,-0.0343,4.23
CTCGAAAGGTCGTGCTCATGTGAGTATACCAAAC,1.04,1.63,0.526,0.798,1.16,3.17,0.0761,4.03,0.231,4.13
CCTGCTAGGCCATGGTCAGCTAATCTACAGTATG,1.36,0.103,-0.241,-1.56,-0.736,-0.665,-0.705,-0.631,-0.715,0.929
ATATATAGGTTAGCTGGGGTCATTCAGACTAGGC,6.82,5.96,2.35,1.71,2.62,6.52,3.94,5.27,2.07,3.21
TAGCCTAGGTCATGCGGGCCCGTATAGTGTCGGC,1.87,3.05,-0.348,0.0155,0.405,1.07,-0.531,2,-0.428,3.62
